{
  "source": "paper PMC10480535",
  "biological_target": "MOB kinase activator 2 (UniProt Q70IA6)",
  "sequence (Q70IA6 whole entry)": "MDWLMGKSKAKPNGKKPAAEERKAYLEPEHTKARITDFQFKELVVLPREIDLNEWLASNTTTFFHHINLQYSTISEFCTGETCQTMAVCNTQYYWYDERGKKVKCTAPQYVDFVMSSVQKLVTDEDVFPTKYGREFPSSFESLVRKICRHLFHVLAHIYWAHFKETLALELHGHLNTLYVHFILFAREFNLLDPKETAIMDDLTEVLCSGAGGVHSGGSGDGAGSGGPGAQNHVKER",
  "test": "cross-link between two proteins; cross-linking mass spectrometry; proximity labelling",
  "data": [
    {"substance": "Flotillin-1, O75955", "values": [
      {"measurement": "listed as a hit", "result": "yes"}
    ]}
  ]
}
